# Measured values from article PMC6925144, “A prospective compound screening contest identified broader inhibitors for Sirtuin 1” (Scientific Reports, 2019).
# In all, about 3,200 compounds were measured (“TSA(without NAD+) / Primary screening (TSA) / delta Tm (K)”: median about -0.07, highest 2% from about 0.37 on). What follows is part of a selection rich in the highest values, with near analogues and random picks from the rest.
# Biological target: NAD-dependent deacetylase Sirtuin 1 (human, UniProt Q96EB6)
# Experiment: primary screen, delta tm
# Parameters: single well (n = 1)
# Conditions: 10 µM
# Experimental: A total of 3,192 compounds extracted from the proposed lists were first screened by thermal shift assay (TSA), which determined a melting temperature shift (ΔTm) of Sirtuin 1 upon the addition of a test compound at a concentration of 10 µM (n = 1) with primary hit criteria of ΔTm > 0.45 K or ΔTm < −1.5 K. Primary hits (48 compounds) were retested in the same assay at three concentrations (5, 10, 20 µM, n = 4) for hit confirmation and for dose-dependency check. Secondary hits (41 compounds) were checked their selectivity for Sirtuin 1 based on counterscreening on unrelated protein targets (bovine carbonic anhydrase (CA) and recombinant SH2 domain of hABL1 kinase (ABL1)) at three different concentrations (5, 10, 20 µM, n = 4), which yielded 38 hit compounds, hereafter referred to as TSA hits. The TSA screening above was conducted in the absence of NAD+.
# NAD-dependent deacetylase Sirtuin 1, sequence (Q96EB6 2-747 limits assumed): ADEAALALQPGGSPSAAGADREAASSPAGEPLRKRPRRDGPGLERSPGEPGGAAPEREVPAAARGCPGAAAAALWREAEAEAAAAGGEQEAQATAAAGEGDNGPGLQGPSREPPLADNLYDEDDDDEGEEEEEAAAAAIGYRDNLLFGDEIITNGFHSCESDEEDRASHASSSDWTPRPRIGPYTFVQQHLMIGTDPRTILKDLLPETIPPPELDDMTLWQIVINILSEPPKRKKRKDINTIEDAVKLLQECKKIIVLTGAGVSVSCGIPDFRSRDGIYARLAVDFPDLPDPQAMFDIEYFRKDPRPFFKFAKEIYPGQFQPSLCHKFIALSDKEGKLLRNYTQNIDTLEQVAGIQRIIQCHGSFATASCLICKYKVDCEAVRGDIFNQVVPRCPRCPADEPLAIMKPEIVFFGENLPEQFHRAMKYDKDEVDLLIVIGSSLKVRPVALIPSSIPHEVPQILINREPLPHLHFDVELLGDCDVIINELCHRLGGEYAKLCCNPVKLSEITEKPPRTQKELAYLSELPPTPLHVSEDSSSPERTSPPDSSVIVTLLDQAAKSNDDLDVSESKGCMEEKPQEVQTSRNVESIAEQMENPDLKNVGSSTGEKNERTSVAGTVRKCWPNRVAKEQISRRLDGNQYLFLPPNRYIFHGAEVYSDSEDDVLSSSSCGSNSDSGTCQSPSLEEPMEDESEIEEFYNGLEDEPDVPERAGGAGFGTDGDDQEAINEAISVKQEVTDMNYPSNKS
row,SMILES,TSA(without NAD+) / Primary screening (TSA) / delta Tm (K)
1,COc1ccc(N(C)S(=O)(=O)c2cccc(C(=O)Nc3cccc4ccccc34)c2)cc1,-0.13
2,Cc1cc(N(C)C)n2nc(C(F)(F)F)c(-c3ccccc3)c2n1,-0.18
3,Cc1cc(CSc2nc3ccccc3[nH]2)no1,0.07
4,NC1=Nc2nc3ccccc3n2C(c2ccc(-c3ccc(C(=O)O)cc3)o2)N1 (stereo not drawn),1.36
5,Cc1ccc(N(C)S(=O)(=O)c2cccc(C(=O)Nc3ccc(C(N)=O)cc3)c2)cc1,0.46
6,O=C1NC(=S)N/C1=C/c1ccc(-c2ccccc2F)o1,0.05
7,Cc1ccc(N(C)S(=O)(=O)c2cccc(C(=O)Nc3ccccc3C(F)(F)F)c2)cc1,-0.13
8,COc1ccc(C(=O)C2=C(O)C(=O)N(CCCN3CCOCC3)C2c2ccc(OC)cc2)cc1 (stereo not drawn),-0.13
9,O=c1c2ccccc2ncn1CC(O)c1ccccc1Cl (stereo not drawn),-0.17
10,COc1cccc(NC(=O)c2cccc(S(=O)(=O)N(C)c3ccc(C)cc3)c2)c1,-0.02
11,Cc1ccc(C2C(C(=O)c3cc4ccccc4o3)=C(O)C(=O)N2CCCN2CCOCC2)o1 (stereo not drawn),0.02
12,O=C1/C(=C\c2cc(Br)cc(Br)c2O)CC/C1=C\c1cc(Br)cc(Br)c1O,0.55
13,Cc1ccc(Nc2nc(CSc3nnc(NCc4ccco4)s3)cs2)cc1,-0.17
14,CN(c1ccccc1)S(=O)(=O)c1ccc(C(=O)Nc2cccc(S(=O)(=O)N3CCOCC3)c2)cc1,0.02
15,CC(OC(=O)c1cccc(S(=O)(=O)Nc2ccc(F)cc2)c1)c1nc2ccccc2c(=O)[nH]1 (stereo not drawn),0.02
16,Cc1cccc(Nc2nnc(SCC(=O)Nc3ccc(C(N)=O)cc3)s2)c1,-0.04
17,NC(=O)c1ccc(CN2CCSCC2)cc1,0.06
18,NC(=O)c1c(NC(=O)C2CCN(c3ncc(C(F)(F)F)cc3Cl)CC2)sc2c1CCC2,0.39
19,CSc1cccc(NC(=O)c2cccc(S(=O)(=O)N(C)c3ccc(C)cc3)c2)c1,0.35
20,Cc1ccc(N(C)S(=O)(=O)c2cccc(C(=O)Nc3ccc4c(c3)C(=O)N(C)C4=O)c2)cc1,0.45
21,CC1CCC(NN)CC1 (stereo not drawn),-0.08

row,SMILES,TSA(without NAD+) / Primary screening (TSA) / delta Tm (K)
1,CCCOCC(=O)O,-0.13
2,O=S1(=O)CCC(N2CCN(c3ncnc4c3oc3ccccc34)CC2)C1 (stereo not drawn),-0.11
3,NCC(N)C1CCC1 (stereo not drawn),-0.31
4,CC(C)(C)c1ccccc1NC(=O)c1ccc(S(=O)(=O)N2CCCC2)cc1,-0.07
5,O=C(C1=C(O)C(=O)N(CCCN2CCOCC2)C1c1ccco1)c1ccco1 (stereo not drawn),-0.22
6,O=C(C1=C(O)C(=O)N(CCCN2CCOCC2)C1c1ccco1)c1ccc(F)cc1 (stereo not drawn),-0.08
7,Cc1nc(N2CCC(C(N)=O)CC2)c2c3c(sc2n1)CCCCC3,0.78
8,CCCCOC(=O)c1ccc(NC(=O)COC(=O)CNC(=O)C23CC4CC(CC(C4)C2)C3)cc1,0.48
9,c1ccc(-c2[nH]c3c(ccc4ccccc43)c2-c2ccccc2)cc1,0.52
10,O=C(OCc1cccc2ccccc12)C1CCCCN1c1ncccn1 (stereo not drawn),-0.13
11,CCOc1ccc(CCNC(=O)COC(=O)CNC(=O)C23CC4CC(CC(C4)C2)C3)cc1OCC,0.03
12,CC(NC(=O)COC(=O)CNC(=O)c1ccc(-c2ccccc2)cc1)C12CC3CC(CC(C3)C1)C2 (stereo not drawn),0.06
13,Cc1ccc(C(=O)Nc2ccc(NC(=O)NCC3CCCO3)cc2)cn1 (stereo not drawn),0.52
14,Cc1cc(F)ccc1N1CCCC(Nc2ccc3nnnn3n2)C1 (stereo not drawn),0.63
15,NC(=O)c1cc(NC(=O)CN2CC=C(c3ccc(O)cc3)CC2)cc(C(N)=O)c1,0.15
16,O=C1NC(=S)NC(=O)C1=Cc1cn(-c2ccccc2)nc1-c1cc2ccccc2o1,0.36
17,CN(c1cccc(Cl)c1)S(=O)(=O)c1cccc(C(=O)Nc2ncc(C(N)=O)s2)c1,0.37
18,O=C1CCc2cc(NC(=O)c3cccnc3)ccc2N1,-0.04
19,O=C(NC(=S)Nc1ccc(-c2nc3ccccc3[nH]2)cc1)C12CC3CC(CC(C3)C1)C2,0.58
20,O=C(CC12CC3CC(CC(C3)C1)C2)NN/C=C1/C(=O)N(Cc2ccccc2)C(=O)c2ccccc21,0.32
21,COc1ccc(NC(=O)COc2ccc(C(=O)NCC34CC5CC(CC(C5)C3)C4)cc2OC)cc1,-0.34

row,SMILES,TSA(without NAD+) / Primary screening (TSA) / delta Tm (K)
1,O=C(Nc1ccc(OC(F)F)c(Cc2ccccc2)c1)C1=COCCO1,-0.12
2,CN(C)c1ccc(NC(=O)c2cccc(S(=O)(=O)N(C)c3cccc(Cl)c3)c2)cc1,0.27
3,Cc1ccc(N(C)S(=O)(=O)c2cccc(C(=O)Nc3sccc3C(N)=O)c2)cc1,0.17
4,COc1ccc(NC(=O)CC23CC4CC(C2)CC(CC(=O)Nc2ccc(OC)cc2)(C4)C3)cc1,0.15
5,COC(=O)c1cc(-c2csc(NC(=O)c3cccc(NC(=O)c4cnoc4C)c3)n2)c[nH]1,0.46
6,CC(=O)N1N=C(c2ccc(O)cc2)CC1c1ccccc1 (stereo not drawn),0.07
7,CCC(N)COC (stereo not drawn),-0.18
8,O=C(CCSc1ncccn1)Nc1c(Cl)cccc1Cl,-0.04
9,O=C(Nc1cccc(S(=O)(=O)N2CCOCC2)c1)C(c1ccccc1)c1ccccc1,0.09
10,COc1ccc(CNC(=S)NC2CCCCC2)cc1OC,-0.23
11,O=C1/C(=C\c2ccc(Br)cc2)CC/C1=C/c1ccccc1OC(F)F,-0.08
12,CN(c1ccccc1)S(=O)(=O)c1cccc(NC(=O)c2cccc(C#N)c2)c1,0.13
13,CC1Cc2ccccc2N1c1ncnc2ccsc12 (stereo not drawn),0.07
14,Cc1cc(S(=O)(=O)NCc2ccc(C(N)=O)cc2)sc1Cl,-0.11
15,Cc1sc(NC(=O)C2CCN(c3ncc(C(F)(F)F)cc3Cl)CC2)c(C(N)=O)c1C,0.28
16,NC(=O)c1ccc(COC(=O)c2cc3c(ccc4ccccc43)[nH]2)cc1,0.05
17,CC(c1ccc(S(N)(=O)=O)cc1)N(C)Cc1nc2ccccc2c(=O)[nH]1 (stereo not drawn),-0.15
18,CC(=O)c1ccc(NC(=O)C(C)OC(=O)c2cccc(S(=O)(=O)NC(C)C34CC5CC(CC(C5)C3)C4)c2)cc1 (stereo not drawn),0.35
19,O=C(Nc1cccc(-c2nc(C3CC3)no2)c1)c1cccc(NC(=O)C2CCCCC2)c1,0.42
20,CCCOc1ccc(C(=O)C2=C(O)C(=O)N(CCCN3CCOCC3)C2c2ccccc2F)cc1 (stereo not drawn),-0.27
21,CCS(=O)(=O)N1CCN(c2ccc(C(N)=O)cc2)CC1,-0.15
